Experimental data: PubChem BioAssay (NCI)
The panel holds about 79,000 compounds, 15% with a hit somewhere; the sample as a whole holds those more often. Active and inactive are the calls of the source. No stated cut-off is given here; in the data, active means growth inhibition above about 70%; inactive means the rest.

Key:
[1] = NCI Yeast Anticancer Drug Screen. Data for the rad50 strain (AID 155);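 further: 0% = growth of vehicle-only cultures of the same strain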; conditions: S. cerevisiae rad50 strain growth inhibition; at 50.0 µM; stronger effect = higher value
Outline: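 Genetically altered yeast (DNA repair pathway); compound treatment; growth inhibition vs vehicle ctrl.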

[2] = NCI Yeast Anticancer Drug Screen. Data for the mec2-1 strain (AID 157); conditions: S. cerevisiae mec2-1 strain, at 50.0 µM, stronger effect = higher value
Outline: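 Compounds were applied to mec2-1 yeast cells. Their growth was then compared with that of vehicle-treated cultures to give growth inhibition.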

[3] = NCI Yeast Anticancer Drug Screen. Data for the sgs1 mgt1 strain (AID 161);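 further: 0% = growth of cultures given vehicle only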; conditions: S. cerevisiae sgs1 mgt1 strain, at 50.0 µM, stronger effect = higher value
Outline: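 Percent growth inhibition was derived by comparing compound-exposed mutant yeast with vehicle-exposed cultures. The strain carries alterations in DNA damage repair.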

[4] = NCI Yeast Anticancer Drug Screen. Data for the cln2 rad14 strain (AID 165);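 further: 0% = growth equal to vehicle treated cultures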; conditions: S. cerevisiae cln2 rad14 strain, at 50.0 µM, stronger effect = higher value
Outline: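 Strain: cln2 rad14 yeast, altered in cell cycle control and DNA damage repair. Read-out: growth inhibition vs vehicle.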

[5] = NCI Yeast Anticancer Drug Screen. Data for the bub3 strain (AID 167); conditions: S. cerevisiae bub3 mutant strain, at 50.0 µM, stronger effect = higher value
Outline: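 Yeast carrying a defined mutation is treated with each compound, and growth is compared with that of vehicle-exposed cells to give inhibition.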

[6] = NCI Yeast Anticancer Drug Screen. Data for the mlh1 rad18 strain (AID 175); conditions: S. cerevisiae mlh1 rad18 strain growth inhibition; at 50.0 µM; stronger effect = higher value
Outline: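 A repair-deficient yeast strain is exposed to test compound, and growth is scored relative to vehicle-treated controls.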

Measured: growth inhibition

C=C1CC(CC(=O)C(C)CC2CC(=C)C(=O)O2)OC1=O (stereo unspecified)
inactive: [1] 14.1% | [2] -30.9% | [3] 14.9% | [4] 8.4% | [5] 24.5% | [6] 26.3%

O=S1(=O)CC2C3CC(Oc4ccccc4)C(C3)C2C1 (stereo unspecified)
inactive: [1] -9.85% | [2] -6.35% | [3] -4.2% | [4] -20.9% | [5] -26.6% | [6] -6.5%

CC(=O)Nc1ccc(C(=O)N2N=C(C)/C(=C/c3cccc([N+](=O)[O-])c3)C2=O)cc1
inactive: [1] -9.8% | [2] -17.6% | [3] -47.5% | [4] 2.55% | [5] -21.9% | [6] -32.2%

Cc1cc(=O)[nH]c(NNC(C#N)c2c(O)ccc3ccccc23)n1 (stereo unspecified)
inactive: [1] 23.6% | [2] 13.2% | [3] 24.2% | [4] -2.9% | [5] 1.45% | [6] 12.9%

O=C(c1ccccc1)C1C(C(=O)c2ccccc2)C(c2ccccc2)N(c2ccccc2)C1c1ccccc1 (stereo unspecified)
inactive: [1] 27.4% | [2] 17.8% | [3] -27.1% | [4] 18.9% | [5] -12.2% | [6] -75.2%

COC(=O)C1(C(C(=O)c2ccccc2)c2ccccc2)NC(=S)NC(=O)C1C#N (stereo unspecified)
inactive: [1] -14.4% | [2] 10.2% | [3] -19.9% | [4] 6.25% | [5] -15.4% | [6] -9.7%

CCOC(=O)CCC1(CCC(=O)OCC)CCCCCCCCC(CCC(=O)OCC)(CCC(=O)OCC)C(=O)C1=O
inactive: [1] 12.9% | [2] 12.3% | [3] -14.7% | [4] 38% | [5] -4.7% | [6] -1.3%

Cn1c(=O)c2nc3c(=O)n(C)c(=O)n(CC(N)=O)c3nc2n(C)c1=O
inactive: [1] 28.2% | [2] -5.65% | [3] 14.9% | [4] 26.2% | [5] 12.1% | [6] 21.4%

O=C(N/N=C/c1ccc(O)cc1)c1ccccc1NC(=O)C1CC1
inactive: [1] 3.25% | [2] 23.7% | [3] 18.9% | [4] 2.55% | [5] -0.85% | [6] -21.1%

CSc1ccc2c(c1)Cc1cc(N)ccc1-2
inactive: [1] 3.9% | [2] 10.6% | [3] 12.1% | [4] 3.4% | [5] -26.7% | [6] 10.8%

O=C(Nc1ccccc1O)c1ccc([N+](=O)[O-])cc1
inactive: [1] 2.2% | [2] 34.4% | [3] -4.4% | [4] -15.6% | [5] 20.4% | [6] 19.1%

Cc1ccoc1
inactive: [1] 12.5% | [2] -18.1% | [3] 6.45% | [4] 11.8% | [5] 26.8% | [6] 15.8%

COC(=O)c1ccccc1/C=C1\SC(=S)NC1=O
inactive: [1] -1.6% | [2] 6.3% | [3] 17.9% | [4] -9.85% | [5] -4.95% | [6] -0.7%

N#CC1(CCCI)CCCC1
inactive: [1] 9.3% | [2] 7.05% | [3] 7.95% | [4] -7.45% | [5] -2.3% | [6] 6.1%

CCc1ccc2c(c1)/C(=N\NC(N)=O)CCC2
inactive: [1] -11.2% | [2] 13.5% | [3] -12.8% | [4] -7.6% | [5] 9.8% | [6] -9.5%

O=c1cc(-c2ccccc2)oc2c(-c3cc(Cl)cc4c(=O)cc(-c5ccccc5)oc34)cc(Cl)cc12
active: [6] 79.3%
inactive: [1] -6.65% | [2] 23.4% | [3] 13.7% | [4] -3.1% | [5] -2.2%

Nc1nc(N)c(-c2ccccc2)c(CCC(=O)Nc2ccc(Cl)cc2)n1
inactive: [1] -34.8% | [2] 3.95% | [3] -3.35% | [4] -27.9% | [5] -21.5% | [6] 7.8%

COc1ccccc1C(O)(c1ccccc1)C(O)(c1ccccc1)c1ccccc1OC (stereo unspecified)
inactive: [1] -20.1% | [2] 2.65% | [3] -20.2% | [4] 15.6% | [5] -5.65% | [6] -4.2%

CCCCCCCCCCCCCCCC[N+](C)(C)CCN
active: [1] 98.9% | [4] 73.4%
inactive: [2] 50.8% | [3] 58.4% | [5] 49.2% | [6] 59.7%

C=CC(C)Cc1ccccc1 (stereo unspecified)
inactive: [1] 2% | [2] 1.05% | [3] 7.85% | [4] 24.1% | [5] 31.5% | [6] 25.2%

CC1(C)COC(c2cc(Br)ccc2Br)=N1
inactive: [1] 4.9% | [2] -16.2% | [3] 7% | [4] 3.45% | [5] -3.3% | [6] 1.35%

CSc1ccc(C(=NO)c2ccc(SC)cc2)cc1
inactive: [1] -11.4% | [2] 17.8% | [3] -1.3% | [4] -0.85% | [5] -8.5% | [6] -11.7%

CCC(=O)c1ccc2c(ccc3ccccc32)c1O
inactive: [1] -18.3% | [2] -6.8% | [3] -4.15% | [4] -22.1% | [5] 2.85% | [6] -11.6%

CC(=O)N(C)c1ccc(NC(=S)NC(=O)c2cccc([N+](=O)[O-])c2)cc1
inactive: [1] 3.55% | [2] 21.6% | [3] 6.9% | [4] -4.15% | [5] 27.5% | [6] 7.05%

CCOC(=O)C1=NC(c2ccccc2)N(c2ccccc2)C1c1ccccc1 (stereo unspecified)
inactive: [1] -9% | [2] -8.5% | [3] 17.9% | [4] -0.75% | [5] 10.3% | [6] 8.3%

CC(C)C(CN)(c1ccccc1)c1ccccc1
inactive: [1] -4.4% | [2] -7.75% | [3] -8.85% | [4] -59% | [5] -3.3% | [6] -10.9%

O=C1/C(=C/c2ccc(O)cc2)CCc2ccc([N+](=O)[O-])cc21
inactive: [1] -10.3% | [2] -1.15% | [3] 9.45% | [4] 13.8% | [5] -0.8% | [6] -55.4%

O=C(CCBr)Nc1ccccc1
inactive: [1] 11.1% | [2] -15.2% | [3] -7.15% | [4] -38.2% | [5] -7.35% | [6] -26.4%

Cc1n[nH]c(=O)n1Nc1ccccc1
inactive: [1] 13.2% | [2] -7.7% | [3] 9.1% | [4] 13.3% | [5] 1.5% | [6] 6.6%

CCS(=O)(=O)C(S(C)(=O)=O)S(=O)(=O)C(C)C (stereo unspecified)
inactive: [1] -1.65% | [2] 31.6% | [3] 8.45% | [4] -9.15% | [5] 26.8% | [6] 14%

CCON=C(c1ccc(Cl)cc1)c1ccc(Cl)cc1
inactive: [1] 2.45% | [2] -21.6% | [3] 12.7% | [4] 16.8% | [5] 26.1% | [6] 1.4%

CC(=O)C1CCCCCCC1=O (stereo unspecified)
inactive: [1] 16.1% | [2] -5.35% | [3] 4.9% | [4] -15.8% | [5] -11.8% | [6] 16.1%

COc1cc(/C=N/N2CC(=O)N(c3cccc(Cl)c3)CC2=O)cc(OC)c1
inactive: [1] -1.65% | [2] 5.7% | [3] -1.6% | [4] -12.8% | [5] -4.65% | [6] 26.7%

CCCOC(=O)CCBr
inactive: [1] -2.55% | [2] 10.1% | [3] -13.9% | [4] -57% | [5] -22.9% | [6] -8.1%

CC(=O)OC(COC(c1ccccc1)(c1ccccc1)c1ccccc1)C(OC(C)=O)C(COC(c1ccccc1)(c1ccccc1)c1ccccc1)OC(C)=O (stereo unspecified)
inactive: [1] -25.9% | [2] -8.4% | [3] -22.5% | [4] -18.8% | [5] -6.6% | [6] -15.1%

CC(=O)Oc1c(C)n(C(C)=O)c2cc(Cl)ccc12
inactive: [1] 1.35% | [2] -5.55% | [3] 15.3% | [4] -45% | [5] 6.15% | [6] -8.3%

CC(Br)C(=O)Nc1ccc(C(=O)O)c(O)c1 (stereo unspecified)
inactive: [1] 3.85% | [2] -32.8% | [3] -18.8% | [4] 20.9% | [5] -7.5% | [6] 2.95%

N#CC1CNC(N)NC1N (stereo unspecified)
inactive: [1] -0.1% | [2] 4.8% | [3] -8.05% | [4] -7.95% | [5] 7.35% | [6] 1.65%

O=C(O)C1C2C=CC(O2)C1C(=O)NCc1ccccn1 (stereo unspecified)
inactive: [1] -3.5% | [2] -26.5% | [3] -7.3% | [4] -22.6% | [5] -37% | [6] 9.85%

O=C(c1ccc(Cl)cc1Cl)N1CCCCC1
inactive: [1] 1.45% | [2] -6.15% | [3] 1.75% | [4] -1.25% | [5] 4.9% | [6] 0.15%

CCOC(=O)Cn1c(=O)c2nc(SC)sc2n(-c2ccccc2)c1=O
inactive: [1] -19.9% | [2] 10.8% | [3] -37.1% | [4] 6.9% | [5] -1.45% | [6] 9.4%
